Experimental data from PubChem BioAssay (NCATS).
Values without a mark were called inactive. Results filed as inconclusive are left out. Where a call stands in place of a potency, no number is given. The source made the active and inactive calls. Unless noted, calls follow the shape of the dose curve; as a rule, active = well fitted curve in the direction sought with a large enough effect; inconclusive = small, poorly fitted or top-dose-only effect, or another doubt; inactive = no such curve, though single readings can be large; an effect the other way counts as inactive or inconclusive.

How the values were obtained:
[1] = Cell Viability - Mesenchymal (AID 546);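 also: cells exposed to compound for 40 hours before reading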
In short: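 Human renal mesenchymal cells (glomerulus-derived), 1000 cells/well, 5 hr 37 °C pre-incubation; compound 40 hr, 37 °C; CellTiter-Glo, 20 min RT; luminescence; AC50 via Hill equation.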

[2] = Cellular Toxicity (caspase-3) HepG2 (AID 654);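 also: cells exposed to compound for 16 hours before reading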
In short: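 Luminescent Caspase-Glo 3/7 readout after 16 hr compound exposure of human hepatocellular carcinoma HepG2 cells at 37 °C; qHTS concentration-response, normalized DMSO = 0%, 100 uM tamoxifen = 100%; AC50 by standard Hill equation.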

[3] = Cellular Toxicity (caspase-3) Jurkat (AID 655); settings: Jurkat caspase-3 activation, luminescence, DMSO = 0%, tamoxifen = 100%; at 92.2 µM (top of the series);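 also: cells exposed to compound for 16 h at 37 °C before reading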
In short: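 qHTS in human Jurkat T-cell leukemia line: 16 hr compound treatment at 37 °C, caspase-3/7 activity measured by Caspase-Glo luminescence. AC50 derived from Hill equation.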

[4] = Cellular Toxicity (caspase-3) HUV-EC-C (AID 656)
In short: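 Concentration-dependent caspase 3/7 induction was assessed in HUV-EC-C cells exposed for 16 hours. Data scaled between DMSO and tamoxifen (100 uM) controls.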

[5] = Cellular Toxicity (caspase-3) SHSY5Y (AID 657);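 also: cells exposed to compound for 16 hours at 37 °C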
In short: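 Readout: caspase-cleaved peptide-aminoluciferin substrate driving luciferase light in SH-SY5Y neuroblastoma cells after 16 h treatment. Response normalized to DMSO and 10 uM staurosporine controls.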

[6] = Cellular Toxicity (caspase-3) BJ (AID 658)
In short: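 qHTS, BJ fibroblasts, 1000 cells/well; 5 hr preincubation, 16 hr compound, 37 °C; Caspase-Glo 3/7 reagent, 1 hr RT; luminescence. DMSO = 0%, 10 uM staurosporine = 100%. Hill-equation AC50.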

[7] = Cellular Toxicity (caspase-3) MRC-5 (AID 659)
In short: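 MRC-5 fibroblasts, 1500/well; 16 h cpd, 37 °C; Caspase-Glo 3/7, 1 h RT; lumi read. Norm: DMSO = 0%, 10 uM staurosporine = 100%. Hill-fit AC50 from qHTS conc-response.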

[8] = Cellular Toxicity (caspase-3) SK-N-SH (AID 661)
In short: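 Luminescent Caspase-Glo 3/7 read-out after 16 hr compound exposure of SK-N-SH neuroblastoma cells at 37 °C. Signal increase normalized to DMSO (basal) and 10 uM staurosporine (100%); AC50 from Hill equation fits of qHTS concentration-response data.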

[9] = Cellular Toxicity (caspase-3) H-4-II-E (AID 663); settings: Potency: caspase-3 activation; also: potency is read from the fitted curve at half-maximal effect;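 as to caspase-3 activation: cells exposed to compound for 16 hr before readout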
In short: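 H-4-II-E rat hepatoma, 1500 cells/well, 5 hr settle at 37 °C; compound 16 hr, 37 °C, complete medium; Caspase-Glo 3/7, 20 min RT; luminescence. DMSO = 0%, 100 uM tamoxifen = 100%; Hill-equation AC50.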

[10] = Cellular Toxicity (caspase-3) Hek293 (AID 664);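 also: cells exposed to compound for 16 h at 37 °C before readout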
In short: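 Luminescent Caspase-Glo 3/7 readout (aminoluciferin release) in HEK293 cells after 16 h compound treatment, 37 °C. Normalization: DMSO = basal, 100 uM tamoxifen = 100% stimulation. Concentration-response fitted with standard Hill equation for AC50.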

[11] = Cellular Toxicity (caspase-3) N2a (AID 665);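 also: compound exposure lasted 16 h at 37 °C before readout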
In short: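 Luminescent Caspase-Glo 3/7 readout in N2a mouse neuroblastoma cells after 16 h compound exposure at 37 °C. Signal scaled to DMSO (basal) and 10 uM staurosporine (100%). Concentration-response fitted with Hill equation for AC50.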

[12] = Cellular Toxicity (caspase-3) NIH 3T3 (AID 666)
In short: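 NIH 3T3, 1000 cells/well, 5 hr settle then 16 hr compound at 37°C; Caspase-Glo 3/7, 20 min RT, luminescence. DMSO = basal, 100 uM tamoxifen = 100%. Hill-equation AC50, qHTS.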

[13] = Cellular Toxicity (caspase-3) Renal Proximal Tubule (AID 667);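 also: cells exposed to compound for 16 hours at 37 °C before detection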
In short: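 Caspase-Glo 3/7 read-out, rat primary kidney proximal tubule cells. Compound exposure 16 h, 37 °C; detection after 1 h at RT. Activity scaled to DMSO and 10 uM staurosporine.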

[14] = target: Cytochrome P450 3A4 (Homo sapiens) (UniProt P08684); assay: qHTS Assay for Inhibitors and Substrates of Cytochrome P450 3A4 (AID 884); also: nearly all actives have a fitted effect of over 50% in size; also: potency is read from the fitted curve at half-maximal effect
In short: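 Luminescent readout of luciferin produced by CYP3A4 (20 nM) dealkylation of Luciferin-PPXE, 25 uM (its KM). NADPH-driven reaction ran 60 min at RT after 10 min compound preincubation; data scaled to 57 uM ketoconazole as 100% inhibition.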

[15] = target: Cytochrome P450 2C9 (Homo sapiens) (UniProt P11712); assay: qHTS Assay for Inhibitors and Substrates of Cytochrome P450 2C9 (AID 883); also: nearly all actives have a fitted effect of over 60% in size; also: potency is read from the fitted curve at half-maximal effect
In short: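 Signal: luciferase luminescence reporting luciferin produced by CYP2C9. Conditions: 10nM enzyme, Luciferin-H 100uM at KM, 25mM KPO4, 37C, 60 min NADPH-driven reaction. Reference: 57uM sulphaphenazole as 100% inhibition.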

[16] = target: Guanine nucleotide-binding protein G(i) subunit alpha-1 (Homo sapiens) (UniProt P63096); assay: qHTS Assay for Inhibitors of RGS12 GoLoco Motif Activity (Green Fluorophore) (AID 879);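 also: negative values mean loss of peptide binding seen as reduced polarization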
In short: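 A drop in FITC polarization marked displacement of the FITC-tagged RGS12 GoLoco peptide (10 nM) from Gαi1 (50 nM). Compounds were incubated 10 min at room temperature in Tris pH 7.5 buffer containing 150 mM NaCl, 0.1 mM GDP and 0.05% NP40; unlabeled peptide titration served as control.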

[17] = qHTS Assay for Identification of Small Molecule Antagonists for NFkB Signaling Pathway (AID 895; active = well fitted inhibition curve with a large enough effect in the signal ratio, with a control signal flat, not every such curve was filed as active; the % refers to the signal ratio)
In short: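 ME-180 NFkB-bla cells (beta-lactamase under NFkB response element), plated overnight, treated with compound then 10 pM TNF alpha (about EC50) for 5 hrs at 37 C. LiveBLAzer FRET read at 460/530 nm emission, 405 nm excitation.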

[18] = target: Cytochrome P450 3A4 (Homo sapiens) (UniProt P08684); assay: qHTS Assay for Activators of Cytochrome P450 3A4 (AID 885); also: nearly all actives have a fitted effect of over 65% in size
In short: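 Human CYP3A4 dealkylates Luciferin-PPXE to luciferin, which luciferase detection converts to light. Substrate was at its KM (25uM), buffer 200mM KPO4, reaction 60 min at RT.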

[19] = target: Cytochrome P450 2D6 (Homo sapiens) (UniProt P10635); assay: qHTS Assay for Inhibitors and Substrates of Cytochrome P450 2D6 (AID 891); settings: recombinant CYP2D6, luciferin-ME EGE luminescence; also: potency is read from the fitted curve at half-maximal effect; nearly all actives have a fitted effect of over 60% in size
In short: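 Luminescent read-out of luciferin formed by 5 nM human CYP2D6 demethylating 30 uM Luciferin-ME EGE (Km level) over 60 min at room temperature after NADPH regeneration addition. Data normalized to full inhibition by 1.43 uM quinidine.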

Sequence of Cytochrome P450 3A4 (Homo sapiens) (P08684 whole entry, looked up): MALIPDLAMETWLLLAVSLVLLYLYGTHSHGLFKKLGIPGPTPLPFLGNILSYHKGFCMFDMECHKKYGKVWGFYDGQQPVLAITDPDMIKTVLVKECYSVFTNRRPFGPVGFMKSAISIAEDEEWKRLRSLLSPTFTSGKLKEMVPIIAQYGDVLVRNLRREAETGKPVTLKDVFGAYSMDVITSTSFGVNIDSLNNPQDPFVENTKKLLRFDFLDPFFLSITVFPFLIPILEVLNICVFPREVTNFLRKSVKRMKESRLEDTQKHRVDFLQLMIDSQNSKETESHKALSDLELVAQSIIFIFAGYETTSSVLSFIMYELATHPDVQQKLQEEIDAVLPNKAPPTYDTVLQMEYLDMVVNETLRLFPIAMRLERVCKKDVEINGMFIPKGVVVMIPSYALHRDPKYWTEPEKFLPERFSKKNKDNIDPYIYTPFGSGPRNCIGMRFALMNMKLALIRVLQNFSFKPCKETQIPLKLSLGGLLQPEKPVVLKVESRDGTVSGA
Sequence of Guanine nucleotide-binding protein G(i) subunit alpha-1 (Homo sapiens) (P63096 whole entry, looked up): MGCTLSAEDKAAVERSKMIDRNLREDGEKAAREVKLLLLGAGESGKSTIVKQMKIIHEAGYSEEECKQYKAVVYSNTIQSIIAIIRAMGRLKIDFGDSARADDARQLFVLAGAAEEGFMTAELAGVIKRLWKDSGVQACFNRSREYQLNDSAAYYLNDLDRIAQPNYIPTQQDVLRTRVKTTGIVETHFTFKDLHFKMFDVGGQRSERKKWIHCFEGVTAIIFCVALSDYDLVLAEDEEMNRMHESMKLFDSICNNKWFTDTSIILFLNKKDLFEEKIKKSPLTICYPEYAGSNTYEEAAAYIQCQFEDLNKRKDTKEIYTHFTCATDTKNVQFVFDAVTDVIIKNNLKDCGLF
Sequence of Cytochrome P450 2C9 (Homo sapiens) (P11712 whole entry, looked up): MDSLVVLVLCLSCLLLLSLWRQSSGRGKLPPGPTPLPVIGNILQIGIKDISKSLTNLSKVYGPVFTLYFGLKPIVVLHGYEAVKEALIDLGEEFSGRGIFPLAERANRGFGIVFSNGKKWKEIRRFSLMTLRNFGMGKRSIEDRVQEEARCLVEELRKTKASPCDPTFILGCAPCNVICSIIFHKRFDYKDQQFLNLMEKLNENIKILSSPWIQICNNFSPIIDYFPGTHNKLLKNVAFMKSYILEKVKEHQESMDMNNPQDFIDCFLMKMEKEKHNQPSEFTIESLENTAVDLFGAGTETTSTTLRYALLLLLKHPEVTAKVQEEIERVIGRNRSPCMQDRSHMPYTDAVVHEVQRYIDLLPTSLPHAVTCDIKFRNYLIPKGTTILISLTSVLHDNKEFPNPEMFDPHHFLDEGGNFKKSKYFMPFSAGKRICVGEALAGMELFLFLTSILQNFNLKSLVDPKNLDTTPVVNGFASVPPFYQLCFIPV
Sequence of Cytochrome P450 2D6 (Homo sapiens) (P10635 whole entry, looked up): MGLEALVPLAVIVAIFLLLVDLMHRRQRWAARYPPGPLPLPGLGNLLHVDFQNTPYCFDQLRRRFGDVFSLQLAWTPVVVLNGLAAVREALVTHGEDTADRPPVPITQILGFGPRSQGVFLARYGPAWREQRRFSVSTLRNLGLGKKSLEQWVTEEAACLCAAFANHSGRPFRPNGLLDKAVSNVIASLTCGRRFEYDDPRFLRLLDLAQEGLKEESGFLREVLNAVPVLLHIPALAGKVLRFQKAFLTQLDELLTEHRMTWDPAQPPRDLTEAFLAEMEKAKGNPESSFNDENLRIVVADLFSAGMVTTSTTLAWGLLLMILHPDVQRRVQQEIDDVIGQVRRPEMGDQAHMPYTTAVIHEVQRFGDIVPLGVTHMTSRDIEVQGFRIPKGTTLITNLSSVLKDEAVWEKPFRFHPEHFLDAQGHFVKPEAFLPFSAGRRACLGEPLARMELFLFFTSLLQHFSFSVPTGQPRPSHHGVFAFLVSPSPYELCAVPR

With `OC[C@H]1O[C@@H]2O[C@H]3[C@H](O)[C@@H](O)[C@@H](O[C@H]4[C@H](O)[C@@H](O)[C@@H](O[C@H]5[C@H](O)[C@@H](O)[C@@H](O[C@H]6[C@H](O)[C@@H](O)[C@@H](O[C@H]7[C@H](O)[C@@H](O)[C@@H](O[C@H]8[C@H](O)[C@@H](O)[C@@H](O[C@H]1[C@H](O)[C@H]2O)O[C@@H]8CO)O[C@@H]7CO)O[C@@H]6CO)O[C@@H]5CO)O[C@@H]4CO)O[C@@H]3CO` the outcome [1] was “inactive”, the outcome [2] was “inactive” and the caspase-3 activation [3] was 1.07%. The outcome [4] was “inactive”, the outcome [5] was “inactive” and the outcome [6] was “inactive”. For the same compound, the outcome [7] was “inactive”, the outcome [8] was “inactive” and the Potency [9] was “inactive”. The outcome [10] was “inactive”, the outcome [11] was “inactive” and the outcome [12] was “inactive”. For the same compound, the outcome [13] was “inactive” and the Potency [14] was “inactive”.

In the case of `COc1ccc(C(=O)c2ccccc2)c(O)c1`, the outcome [1] is reported as “inactive”, the outcome [2] is reported as “inactive” and the caspase-3 activation [3] is reported as 25.4%. For the same compound, the outcome [4] was “inactive”, the outcome [5] was “inactive” and the outcome [6] was “inactive”. For the same compound, the outcome [7] was “inactive”, the outcome [8] was “inactive” and the Potency [9] was “inactive”. The outcome [10] was “inactive”, the outcome [11] was “inactive” and the outcome [12] was “inactive”. For the same compound, the outcome [13] was “inactive” and the Potency [14] was “inactive”.

With `COc1ccccc1N1CCN(CCCCNC(=O)c2ccc(-c3ccc(C(C)=O)cc3)cc2)CC1` the Potency [15] was “inactive”.

With `CN=C(N)NCCC[C@H](N)C(=O)O` the outcome [16] was “inactive” and the outcome [17] was “inactive”.

In the case of `CN1CCC[C@@H]1CCO[C@](C)(c1ccccc1)c1ccc(Cl)cc1`, the outcome [16] is reported as “inactive” and the outcome [18] is reported as “inactive”.

With `CC(=O)NO` the Potency [14] was “inactive”.

With `Cc1cc(C)cc(OCC2CNC(=O)O2)c1` (stereo not given) the Potency [14] was “inactive”.

For `O=C(O)c1ccc(S(=O)(=O)N(Cl)Cl)cc1`, the outcome [1] was “inactive”, the outcome [2] was “inactive” and the caspase-3 activation [3] was 0.943%. The outcome [4] was “inactive”, the outcome [5] was “inactive” and the outcome [6] was “inactive”. For the same compound, the outcome [7] was “inactive”, the outcome [8] was “inactive” and the Potency [9] was “inactive”. The outcome [10] was “inactive”, the outcome [11] was “inactive” and the outcome [12] was “inactive”. For the same compound, the outcome [13] was “inactive” and the Potency [14] was “inactive”.

In the case of `CCOc1ccccc1C(N)=O`, the outcome [1] is reported as “inactive”, the outcome [2] is reported as “inactive” and the caspase-3 activation [3] is reported as -0.33%. The outcome [4] was “inactive”, the outcome [5] was “inactive” and the outcome [6] was “inactive”. For the same compound, the outcome [7] was “inactive”, the outcome [8] was “inactive” and the Potency [9] was “inactive”. For the same compound, the outcome [10] was “inactive”, the outcome [11] was “inactive” and the outcome [12] was “inactive”. The outcome [13] was “inactive” and the Potency [14] was “inactive”.

In the case of `COc1cc([C@H]2Oc3cc([C@H]4Oc5cc(O)cc(O)c5C(=O)[C@@H]4O)ccc3O[C@@H]2CO)ccc1O`, the outcome [1] is reported as “inactive”, the outcome [2] is reported as “inactive” and the caspase-3 activation [3] is reported as 7.36%. The outcome [4] was “inactive”, the outcome [5] was “inactive” and the outcome [6] was “inactive”. For the same compound, the outcome [7] was “inactive”, the outcome [8] was “inactive” and the Potency [9] was 31.6 µM (active). For the same compound, the outcome [10] was “inactive”, the outcome [11] was “inactive” and the outcome [13] was “inactive”.

For `CC(C)(C)NC[C@H](O)COc1nsnc1N1CCOCC1`, the outcome [16] was “inactive”.

For `COc1cc(N)c(Cl)cc1C(=O)NC1CCN(Cc2ccccc2)CC1`, the Potency [15] was “inactive”, the Potency [14] was 12.6 µM (active) and the outcome [18] was “inactive”. For the same compound, the Potency [19] was 0.0126 µM (active).

With `NCCNc1cccc2ccccc12` the outcome [1] was “inactive”, the outcome [2] was “inactive” and the caspase-3 activation [3] was 6.22%. For the same compound, the outcome [4] was “inactive”, the outcome [5] was “inactive” and the outcome [6] was “inactive”. The outcome [7] was “inactive”, the outcome [8] was “inactive” and the Potency [9] was “inactive”. The outcome [10] was “inactive”, the outcome [11] was “inactive” and the outcome [12] was “inactive”. The outcome [13] was “inactive” and the Potency [14] was “inactive”.

In the case of `O=C(CCCN1CC=C(n2c(=O)[nH]c3ccccc32)CC1)c1ccc(F)cc1`, the Potency [15] is reported as “inactive”, the outcome [18] is reported as “inactive” and the Potency [19] is reported as 3.16 µM (active).

For `Cc1ncc(CO)c(C=O)c1O`, the Potency [14] was “inactive”.

With `CCCN(CCC)S(=O)(=O)c1ccc(C(=O)O)cc1` the outcome [1] was “inactive”, the outcome [2] was “inactive” and the caspase-3 activation [3] was 1.65%. For the same compound, the outcome [4] was “inactive”, the outcome [5] was “inactive” and the outcome [6] was “inactive”. The outcome [7] was “inactive”, the outcome [8] was “inactive” and the Potency [9] was “inactive”. For the same compound, the outcome [10] was “inactive”, the outcome [11] was “inactive” and the outcome [12] was “inactive”. For the same compound, the outcome [13] was “inactive” and the Potency [14] was “inactive”.

In the case of `O=C1C(=O)c2ccccc2C(O)=C1C1CCC(c2ccc(Cl)cc2)CC1` (stereo not given), the Potency [15] is reported as 2 µM (active) and the Potency [14] is reported as “inactive”.

For `CN(C)C(=O)Nc1ccc(Cl)c(Cl)c1`, the Potency [14] was “inactive”.

For `C=C[C@H]1CN2CC[C@H]1C[C@@H]2[C@@H](O)c1ccnc2ccc(OC)cc12`, the outcome [1] was “inactive”, the outcome [2] was “inactive” and the outcome [4] was “inactive”. The outcome [5] was “inactive”, the outcome [6] was “inactive” and the outcome [7] was “inactive”. For the same compound, the outcome [8] was “inactive”, the Potency [9] was “inactive” and the outcome [10] was “inactive”. For the same compound, the outcome [11] was “inactive”, the outcome [12] was “inactive” and the outcome [13] was “inactive”.

In the case of `C/C=C/c1ccc(O)c(OC)c1`, the outcome [1] is reported as “inactive”, the outcome [2] is reported as “inactive” and the caspase-3 activation [3] is reported as 1.5%. The outcome [4] was “inactive”, the outcome [5] was “inactive” and the outcome [6] was “inactive”. The outcome [7] was “inactive”, the outcome [8] was “inactive” and the Potency [9] was “inactive”. The outcome [10] was “inactive”, the outcome [11] was “inactive” and the outcome [12] was “inactive”. The outcome [13] was “inactive” and the Potency [14] was “inactive”.

In the case of `COc1ccc(C(Cl)=C(c2ccc(OC)cc2)c2ccc(OC)cc2)cc1`, the outcome [1] is reported as “inactive”, the outcome [2] is reported as “inactive” and the caspase-3 activation [3] is reported as 2.72%. The outcome [4] was “inactive”, the outcome [5] was “inactive” and the outcome [6] was “inactive”. For the same compound, the outcome [7] was “inactive”, the outcome [8] was “inactive” and the Potency [9] was “inactive”. The outcome [10] was “inactive”, the outcome [11] was “inactive” and the outcome [12] was “inactive”. For the same compound, the outcome [13] was “inactive” and the Potency [14] was “inactive”.
